The values below come from PubChem BioAssay (Tox21).

Results filed as inconclusive are left out. A number with no mark means an inactive call. Active and inactive are the calls of the source. Calls follow the shape of the dose curve; as a rule, active = well fitted cell-killing curve with a large enough effect in the repeat runs; inconclusive = weak or mixed curves, or effect the other way; inactive = flat fitted curve, though single readings scatter.

A short description of assay [1]: cAMP Responsive Elements (CRE) small molecule antagonists, cell-based qHTS assay: qHTS cell viability counter screen (AID 2060913). Also: nearly all actives have a fitted effect of over 40% in size. The method, boiled down: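 Cytotoxicity read in the same wells as the CRE-bla HEK293T antagonist assay: after 3 h compound with 0.25 uM NKH477 final and 2 h beta-lactamase substrate, CellTiter-Glo luminescence measured.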
A general note: qHTS replaces the single test concentration by a dilution series.

Assay [2] can be described thus: cAMP Responsive Elements (CRE) small molecule agonists, cell-based qHTS assay: qHTS cell viability counter screen (AID 2060914). Also: nearly all actives have a fitted effect of over 50% in size. The essentials: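 HEK 293T CRE-bla; DMEM + 10% dialyzed FBS, 25 mM HEPES; 18 h pre-incubation; compound 3 h, 37 °C/5% CO2; CellTiter-Glo added after reporter read; luminescence after 30 min RT.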
% is scaled to controls: 0 for no effect and ±100 for the full control effect.

With `CC[C@@]1(c2ccccc2)NC(=O)N(C)C1=O`, the Potency entry in assay [1] and in assay [2] was “inactive” throughout.

On to `CCC(C)C(=O)OCCc1ccccc1` (centres undefined), for which the Potency entry in assay [1] and in assay [2] was “inactive” in each case.

Consider `c1ccc2c(c1)-c1ccc3ccc4cccc5cc-2c1c3c45`, for which the Potency entry in assay [1] and in assay [2] was “inactive” throughout.

`O=P(O)(O)C(O)(Cc1cccnc1)P(=O)(O)O`: the Potency result in assay [1] and in assay [2] was “inactive” in each case.

With `Cc1ccc2ccccc2c1[N+](=O)[O-]`, the Potency result in assay [1] and in assay [2] was “inactive” each time.

As to `CCCNC(C)C(=O)Nc1ccccc1C` (centres undefined), the Potency result in assay [1] and in assay [2] was “inactive” throughout.

Take `CC1CNCC(C)O1` (centres undefined): the Potency entry in assay [1] and in assay [2] was “inactive” in each case.

For `O[C@@H](c1cc(C(F)(F)F)nc2c(C(F)(F)F)cccc12)[C@H]1CCCCN1`, the Potency entry in assay [1] and in assay [2] was “inactive” each time.

With `NC(=O)Nc1ccc(Cl)c(Cl)c1`, the Potency entry in assay [1] and in assay [2] was “inactive” throughout.

For the molecule `COC(=O)c1cccc(C(=O)OC)c1`, the Potency entry in assay [1] and in assay [2] was “inactive” throughout.

With `C=CCOC(=O)CC(C)C`, the Potency result in assay [1] and in assay [2] was “inactive” in each case.

As for `Cn1c(NCCN(CCO)CCCc2ccc([N+](=O)[O-])cc2)cc(=O)n(C)c1=O`, the Potency result in assay [1] and in assay [2] was “inactive” in each case.

As to `CCN(CCO)CCCC(C)Nc1ccnc2cc(Cl)ccc12` (centres undefined), the viability change, negative = cytotoxic in assay [1] was 24.8% [at 8.39 µM]. Besides, the activity change, negative = cytotoxicity in assay [2] is -9.15% [at 8.39 µM].

For the molecule `Oc1cccc(O)c1O`, the Potency entry in assay [1] and in assay [2] was “inactive” throughout.

With `Cc1cc(OI)c(C(C)C)cc1-c1cc(C(C)C)c(OI)cc1C`, the Potency result in assay [1] and in assay [2] was “inactive” throughout.

Regarding `CC(C)CCCCCOC(=O)CCCCC(=O)OCCCCCC(C)C`, the Potency entry in assay [1] and in assay [2] was “inactive” in each case.

As for `CCCCC(O)/C=C(C)/C=C/C=C/C(=O)N1CCCC1=O` (centres undefined), the Potency entry in assay [1] and in assay [2] was “inactive” in each case.

Take `CCCN(CCC)C(=O)C(CCC(=O)OCCCN1CCN(CCOC(=O)Cc2c(C)n(C(=O)c3ccc(Cl)cc3)c3ccc(OC)cc23)CC1)NC(=O)c1ccccc1` (centres undefined): the Potency entry in assay [1] and in assay [2] was “inactive” each time.

For `c1ccc(SCCSc2ccccc2)cc1`, the Potency result in assay [1] and in assay [2] was “inactive” throughout.

Consider `Cc1occc1SSc1ccoc1C`, for which the Potency result in assay [1] and in assay [2] was “inactive” in each case.

Turning to `COC(=O)C1CC(=O)C(C(=O)OC)CC1=O` (centres undefined), in assay [1], the viability change, negative = cytotoxic was 18.8% [at 8.39 µM]. Further, the activity change, negative = cytotoxicity in assay [2] was -4.18% [at 8.39 µM].

As to `Oc1ccccc1F`, the Potency entry in assay [1] and in assay [2] was “inactive” throughout.

Take `Clc1ccc2n[nH]nc2c1`: the Potency entry in assay [1] and in assay [2] was “inactive” in each case.

With `CCOC(=O)CC(=O)c1cc(F)c(Cl)nc1Cl`, the Potency result in assay [1] and in assay [2] was “inactive” each time.

Take `COC(=O)N/N=C/c1c[n+]([O-])c2ccccc2[n+]1[O-]`: the Potency result in assay [1] and in assay [2] was “inactive” each time.

As for `FC(F)(F)C(Cl)(Cl)Cl`, the Potency entry in assay [1] and in assay [2] was “inactive” each time.

Consider `CC(=O)c1ccccc1N`, for which the Potency entry in assay [1] and in assay [2] was “inactive” throughout.

For `C=C(C)C(=O)OCC(O)CO` (centres undefined), the Potency result in assay [1] and in assay [2] was “inactive” throughout.

Turning to `CCOC(=O)c1ccc(O)c(O)c1`, the Potency result in assay [1] and in assay [2] was “inactive” each time.

As for `CC(C)(C)NC(N)=O`, the Potency entry in assay [1] and in assay [2] was “inactive” each time.

`CC(C)C(=O)OC/C=C/c1ccccc1`: the Potency result in assay [1] and in assay [2] was “inactive” throughout.

On to `O=C1OC(=O)c2cc([N+](=O)[O-])ccc21`, for which the Potency entry in assay [1] and in assay [2] was “inactive” each time.

Turning to `COc1ccc(-c2cc(=O)c3c(O)cc(O[C@@H]4O[C@H](CO[C@@H]5O[C@@H](C)[C@H](O)[C@@H](O)[C@H]5O)[C@@H](O)[C@H](O)[C@H]4O)cc3o2)cc1O`, the Potency entry in assay [1] and in assay [2] was “inactive” throughout.

On to `Oc1ccc2c(c1)-c1ccccc1C2`, for which the Potency entry in assay [1] and in assay [2] was “inactive” throughout.

On to `NCCNC(=O)c1ccc(Cl)cn1`, for which the Potency entry in assay [1] and in assay [2] was “inactive” in each case.

Take `COc1cc(NCc2ccc3nc(N)nc(N)c3c2C)cc(OC)c1OC`: the Potency result in assay [1] and in assay [2] was “inactive” in each case.

`CC(C)COC(=O)c1ccccc1`: the Potency result in assay [1] and in assay [2] was “inactive” throughout.

Turning to `CC(C)(C)NCC(O)COc1ccccc1OCC1CCCO1` (centres undefined), the Potency result in assay [1] and in assay [2] was “inactive” each time.

As to `Cc1ccc(-c2ccccc2C#N)cc1`, the Potency result in assay [1] and in assay [2] was “inactive” in each case.

Consider `C=CCOC(=O)CCCCCCCC`, for which the Potency entry in assay [1] and in assay [2] was “inactive” each time.

Consider `CCCCCCCCN1CCCC1=O`, for which the Potency result in assay [1] and in assay [2] was “inactive” each time.

Regarding `O=CC1CC=CCC1` (centres undefined), the Potency entry in assay [1] and in assay [2] was “inactive” in each case.

On to `COCCOCCOCCO`, for which the Potency result in assay [1] and in assay [2] was “inactive” in each case.

With `CN1CCN(C(c2ccccc2)c2ccccc2)CC1`, the Potency entry in assay [1] and in assay [2] was “inactive” each time.

Regarding `Nc1ccc2cc3ccc(N)cc3nc2c1`, the Potency entry in assay [1] and in assay [2] was “inactive” throughout.

For `Cc1ccc(NC=O)c(C)c1`, the Potency entry in assay [1] and in assay [2] was “inactive” throughout.

`O=C(O)C(=O)O`: the Potency result in assay [1] and in assay [2] was “inactive” in each case.

Take `OCCN1CCOCC1`: the Potency result in assay [1] and in assay [2] was “inactive” throughout.

In the case of `O=Cc1ccc(CO)o1`, the Potency result in assay [1] and in assay [2] was “inactive” each time.

`Cc1ccc(S(=O)(=O)O)cc1`: the Potency entry in assay [1] and in assay [2] was “inactive” throughout.

`Nc1ccccn1`: the Potency entry in assay [1] and in assay [2] was “inactive” in each case.

Turning to `CN(C)CCN1CCOCC1`, the Potency entry in assay [1] and in assay [2] was “inactive” each time.

Turning to `CCOC(=O)C(=O)OCC`, the Potency result in assay [1] and in assay [2] was “inactive” in each case.

As to `Oc1ccc2c(c1)Cc1ccccc1-2`, the Potency result in assay [1] and in assay [2] was “inactive” each time.

For `CC1(C)NC(=O)N(c2ccc([N+](=O)[O-])c(C(F)(F)F)c2)C1=O`, the Potency entry in assay [1] and in assay [2] was “inactive” in each case.

On to `CC(C(=O)O)c1ccc2c(c1)CC(=O)c1ccccc1S2` (centres undefined), for which the Potency result in assay [1] and in assay [2] was “inactive” each time.

In the case of `CCOC(=O)C1=NN(c2ccccc2)C(=O)C1`, the Potency entry in assay [1] and in assay [2] was “inactive” throughout.
